Where “and” joins values, the source holds several entries; their conditions need not be identical. Equal entries are not always repeated. Some structures have more than one record in an assay (separate samples or runs), and their calls can disagree. Calls of active or inactive are those of the source. Where a call stands in place of a potency, no number is given. Calls come from the whole dose curve; as a rule, active = well fitted activation curve with a large enough effect in the repeat runs; inconclusive = weak or mixed curves; inactive = flat fitted curve, though single readings scatter.
Experiment: A CellTox Green Cytotoxicity Assay to monitor cytotoxicity in HEK293 cells - 0 hour (AID 1224869); note: nearly all actives have a fitted effect of over 50% in size
Conditions: CellTox Green fluorescence; series mostly up to 76.8 µM
Text: National Center for Advancing Translational Sciences [NCATS]
NIH Chemical Genomics Center [NCGC]
U.S. Environmental Protection Agency [EPA]
National Institutes of Environmental Health Sciences [NIEHS]
National Toxicology Program [NTP]
Cell-based models are critical for drug discovery. Determining the natural cytotoxic effects resulting from test compounds is an essential research activity. A CellTox Green Cytotoxicity Assay to monitor cytotoxicity in real time of continues cell culture during 40 hours of the compound treatment was used to screen Tox21 10K library compounds in Hek293 cells. CellTox Green Cytotoxicity Assay is a nonlytic, homogeneous, biofluorescent method to measure cytotoxicity in cell culture after experimental manipulation. The assay system uses a proprietary asymmetric cyanine dye that is excluded from viable cells but preferentially stains the dead cell's DNA. […] Viable cells produce no appreciable increases in fluorescence. Therefore, the fluorescence signal produced by the binding interaction with dead cell DNA is proportional to cytotoxicity.
The mixture of Hek293 cell suspension and reagents were dispensed at 600cells/6 ul/well in 1536-well tissue culture treated black solid bottom plates using a Multidrop dispenser. After the assay plates were incubated at a 37 C/5% CO2 incubator for 5 hours, 23 nL of compounds dissolved in DMSO, positive and negative controls was transferred to the assay plate by a pintool work station. The plates were incubated at 37 C for 40 hours. The fluorescence intensity were measured at 0h, 8h, 16h, 24h, 32h and 40h time points using ViewLux plate reader during compound treatment.
With `ClCC(Cl)CCl` the Potency was “inactive”. With `O=C1CCCO1` the Potency was “inactive”. For `CSc1nc(NC(C)C)nc(NC(C)C)n1`, the Potency was “inactive”. In the case of `Cc1cc(Cl)ccc1N=CN(C)C`, the Potency is reported as “inactive”. For `Clc1ccccc1-c1nnc(-c2ccccc2Cl)nn1`, the Potency was “inactive”. With `CCNCC` the Potency was “inactive”. For `CCCCOC(=O)COC(=O)c1ccccc1C(=O)OCCCC`, the Potency was “inactive”. For `CC(C)=CC1C(C(=O)OCc2cccc(Oc3ccccc3)c2)C1(C)C` (stereo not given), the Potency was “inactive”. In the case of `O=[N+]([O-])c1ccc(Nc2ccccc2)cc1`, the Potency is reported as “inactive”. With `CCOC(=O)c1ccccc1N` the Potency was “inactive”. For `[Cl-].[Cl-].[Cl-].[Fe+3]`, the Potency was “inactive”. For `ClC(Cl)(Cl)Br`, the Potency was “inactive”. In the case of `OCCOCCO`, the Potency is reported as “inactive”. With `CS(=O)(=O)NC(=O)c1cc(Oc2ccc(C(F)(F)F)cc2Cl)ccc1[N+](=O)[O-]` the Potency was “inactive”. For `Nc1ccc2ccccc2c1`, the Potency was “inactive”. With `CCCCOCC1CO1` (stereo not given) the Potency was “inactive and 19.5 µM (active)”. With `NC(=O)CN1CCCC1=O` the Potency was “inactive”. With `O=C(O)CF` the Potency was “inactive”. In the case of `O=[N+]([O-])/N=C1\NCCN1Cc1ccc(Cl)nc1`, the Potency is reported as “inactive”. With `CC(C)(c1ccc(OCC2CO2)cc1)c1ccc(OCC2CO2)cc1` (stereo not given) the Potency was “inactive”. For `COc1ccc(O)c(C(C)(C)C)c1`, the Potency was “inactive”. In the case of `CC1(C)Cc2cccc(O)c2O1`, the Potency is reported as “inactive”. In the case of `Cc1ccc([N+](=O)[O-])cc1`, the Potency is reported as “inactive”. For `CC1=C(C(=O)Nc2ccccc2)SCCO1`, the Potency was “inactive”. With `CCC(=O)Nc1ccc(Cl)c(Cl)c1` the Potency was “inactive”. For `CC1(C)C(C(=O)OC(C#N)c2cccc(Oc3ccccc3)c2)C1(C)C` (stereo not given), the Potency was “inactive”. In the case of `N#CC(c1ccccc1)c1ccccc1`, the Potency is reported as “inactive”. In the case of `CC(C)CON=O`, the Potency is reported as “inactive”. With `N#Cc1cccnc1` the Potency was “inactive”. For `CC(C)Nc1nc(Cl)nc(NC(C)C)n1`, the Potency was “inactive”. For `c1ccc(C2CO2)cc1` (stereo not given), the Potency was “inactive”. For `C=CC(Cl)CCl` (stereo not given), the Potency was “inactive”. For `Cn1c(-c2ccccc2)cc(-c2ccccc2)[n+]1C`, the Potency was “inactive”. In the case of `COP(=S)(OC)Oc1ccc(Sc2ccc(OP(=S)(OC)OC)cc2)cc1`, the Potency is reported as “inactive”. With `C[C@]12CC[C@H]3[C@@H](CCC4=CC(=O)CC[C@@H]43)[C@@H]1CC[C@@H]2O` the Potency was “inactive”. In the case of `O=S(=O)(O)C(F)(F)C(F)(F)C(F)(F)C(F)(F)C(F)(F)C(F)(F)C(F)(F)C(F)(F)F`, the Potency is reported as “inactive”. For `Oc1ccc(Cl)cc1Cc1ccccc1`, the Potency was “inactive”. With `Clc1cccc(Cl)c1` the Potency was “inactive”. In the case of `[CH3][Sn]([Cl])([Cl])[Cl]`, the Potency is reported as “inactive”. In the case of `CCOP(=O)(OCC)OCC`, the Potency is reported as “inactive”.

From PubChem BioAssay (Tox21)
Potency is the fitted concentration of half-maximal effect.
